Screening results from PubChem.
The list is not random: actives were taken first. Their share in the collection is about 2.4%.
WRN helicase inh – qHTS for Inhibitors of WRN Helicase; Bifunctional 3'-5' exonuclease/ATP-dependent helicase WRN (Homo sapiens), Q14191; actives 0.46% (n = 360,000); WRN helicase unwinding, fluorescent forked duplex, kinetic; AID 651768, 2012; Potency, µM (doses to about 114 µM), inactives show at the highest dose activity change, negative = inhibition, usual class: inhibitors; note: % is set by controls: 0 for no effect and ±100 for the full control effect; nearly all actives have a fitted effect of over 55% in size
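Fluorescence dequenching readout, ex 525 nm/em 598 nm, kinetic mode: forked duplex DNA (100 nM final) with adjacent fluorophore and quencher unwound by WRN (20 nM final) with 2 mM ATP. Compound preincubation 15 min, room temperature.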
POLB inh – qHTS Assay for Inhibitors of DNA Polymerase Beta; P06746; Pol beta primer extension/strand displacement, fluorescence kinetic; Potency, µM (titrated, usually from 114 µM), for the others: top-dose activity change, negative = inhibition, most hits filed as inhibitors; AID 485314, 2010; actives 1.3% (n = 340,000); note: % is set by controls: 0 for no effect and ±100 for the full control effect
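Curves were derived by four-parameter Hill fits of normalized qHTS data. The kinetic fluorescent primer-extension read was taken at 0 and 10 min after 50 nM substrate, following a 15 min room-temperature preincubation of 10 nM enzyme with compounds.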
Pol eta inh – qHTS for Inhibitors of Polymerase Eta. DNA polymerase eta (Homo sapiens), Q9Y253. recombinant Pol eta, fluorescent DNA replication assay. Potency, µM (top dose mostly 114 µM), inactives show at the top dose activity change, negative = inhibition, most hits filed as inhibitors. actives 1.2% (n = 390,000). AID 588591, 2011; note: % is set by controls: 0 for no effect and ±100 for the full control effect
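Fluorescent replication assay: 50 nM final substrate added after a 15 min room-temperature compound preincubation with 10 nM enzyme. Signal taken at 0 min and again at 10 min.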
FEN1 inhibitor – qHTS Assay for the Inhibitors of Human Flap endonuclease 1 (FEN1). Recombinant FEN1 flap cleavage, fluorescence, 15 min. Potency, µM (series often up to 114 µM), for inactives: at the top dose activity change, negative = inhibition, actives largely listed as inhibitors. AID 588795, 2011. actives 0.35% (n = 390,000). P39748; note: % is set by controls: 0 for no effect and ±100 for the full control effect; nearly all actives have a fitted effect of over 65% in size
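FEN1 at 10 nM preincubated with compounds 15 min at room temperature, then flap DNA substrate added at 50 nM final. Signal read at 0 and 15 min; concentration-response fitted with four-parameter Hill equation.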
Pol kappa inh – qHTS for Inhibitors of Polymerase Kappa; DNA polymerase kappa (Homo sapiens), Q9UBT6; purified Pol kappa, fluorescent DNA synthesis assay, 10 min; Potency, µM (series often up to 107 µM), without a hit: at the highest dose activity, negative = inhibition, hits mostly inhibitors; actives 0.53% (n = 400,000); note: % is set by controls: 0 for no effect and ±100 for the full control effect
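Here, compound and 10 nM enzyme are combined for 15 min at room temperature; adding 50 nM substrate (final) starts DNA synthesis, tracked by fluorescence at 0 and 10 min against buffer-only wells.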
Pol iota inh – qHTS for Inhibitors of Polymerase Iota; Pol iota fluorescent replication assay, 10 min; DNA polymerase iota (Homo sapiens), Q9UNA4; actives 1% (n = 390,000); Potency, µM (highest dose often 115 µM), inactives show top-dose activity, negative = inhibition, actives largely listed as inhibitors; AID 588590, 2011
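Fluorescent replication assay read twice, at 0 min and 10 min after adding 50 nM (final) substrate. Enzyme (10 nM) and compounds were first incubated 15 min at room temperature; enzyme-free buffer wells were negative controls.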
An asterisk follows results filed as active; u = inconclusive; x = no result given; ! = not confirmed by another sample; [ ] = another dose, or the depositor's remark. Calls come from the whole dose curve; as a rule, active = well fitted curve in the direction sought with a large enough effect; inconclusive = small, poorly fitted or top-dose-only effect, or another doubt; inactive = no such curve, though single readings can be large; an effect the other way counts as inactive or inconclusive. Potency is the fitted concentration of half-maximal effect.

SMILES | WRN helicase inh | POLB inh | Pol eta inh | FEN1 inhibitor | Pol kappa inh | Pol iota inh
CNC(=O)[C@]1(C(F)(F)F)C[C@H](CCC2CCCCC2)CCCO1 | x | x | x | -6% | 6% | 12%
COc1cc(-c2cc(NC=O)c3ncc(-c4ccc(F)cc4)n3c2)cc(OC)c1OC | 56µM* | x | x | x | x | x
c1ccc(-c2ccc(N3CCCC4(CCNCC4)C3)cc2)cc1 | x | x | x | x | -17%[60.1 µM] | x
CCCC(=O)Nc1nc2c(ncn2[C@@H]2O[C@H]3COP(=O)(O)O[C@@H]3[C@@H]2OC(=O)CCC)c(=O)[nH]1 | x | x | x | x | 5%[60.1 µM] | x
COc1ccc(C2NC(=O)NC(C)=C2[N+](=O)[O-])cc1OC (stereo not given) | 2% | 4% | -30% | -5% | -15% | -5%
Cc1ccccc1N(CC(=O)NCCSCc1ccco1)S(C)(=O)=O | -18% | u | -11% | 0% | -11% | 56µM*
O=c1c(-c2ccc(F)cc2)nc2cnc(N3CCNCC3)nc2n1C1CC1 | x | x | x | x | 1%[60.1 µM] | x
COc1cc(OC)c(OC)cc1/C=C/c1nccc2ccccc12 | x | x | x | u | -21% | u
CC1C(=O)Nc2ccc(S(=O)(=O)N3CCN(c4cccc(Cl)c4)CC3)cc2NC1=O (stereo not given) | -2% | -2% | -12% | -3% | -2% | -15%
N#CN=c1snc(-c2ccccc2Cl)n1-c1ccccc1Cl | x | x | x | -18% | -24% | 59%
COc1ccc2c(c1)Cc1sc(NC(=O)c3cccc(Cl)c3)nc1-2 | x | 1% | -16% | -5% | -8%[60.1 µM] | 10µM*
O=c1c2cc(NC(=S)N3CCCC3)ccc2nc2n1CCCCC2 | -6% | 4% | -10% | 1% | -8% | 28%
CSc1ccc(/C=N/NC(=O)c2ccc(C)c(C)c2)cc1 | -9%[11.6 µM] | 25µM* | u | -16% | -24% | u
COc1ccc(OC)c(CCNC(=O)CN2C(=O)COc3ccc(S(=O)(=O)N4CCC(C)CC4)cc32)c1 | x | 6% | -12% | -3% | -3% | 30%
CCOC(=O)c1nc2sc(C)c(C)c2c(=O)[nH]1 | 2% | 32% | -11% | -14% | 12% | 68%
C=C(C)COc1ccc2oc(C)c(C(=O)OCCOC)c2c1 | 4% | 15% | 1% | -13% | -2% | 89µM*
O=C1OC2(c3ccc(O)cc3Oc3cc(O)ccc32)c2ccccc21 | x | x | x | x | 30µM* | x
Cc1[nH]n(-c2ncc(-c3ccccc3)s2)c(=O)c1C(c1ccc(Br)cc1)C(C#N)C#N (stereo not given) | u | 45µM* | 22µM* | u | u | u
Cc1nn(CCCC(=O)NCc2ccccc2)c(=O)c2c1sc1ccccc12 | x | 79µM* | x | u | u | u
COc1[nH]c(/N=C/c2ccco2)c(C#N)c1C#N | x | x | x | u | -5% | 71µM*
Cc1oc2ccc(O)c(CN(C)Cc3ccccc3)c2c1C(=O)Nc1cccc(C(F)(F)F)c1 | x | u | -10% | -18% | 1% | -26%
C[C@@H]1O[C@@H](OC[C@H]2O[C@@H](Oc3c(-c4ccc(O)c(O)c4)oc4cc(O)cc(O)c4c3=O)[C@H](O)[C@@H](O)[C@@H]2O)[C@H](O)[C@H](O)[C@H]1O | -4% | 8.9µM* | -10% | -2% | 24µM*! | 9%
O=C(NCCc1nc2ccccc2n1CCCOc1ccccc1)C1CCCCC1 | x | x | x | 2% | -3% | -10%
Cc1noc(C)c1C(=O)OCC(=O)Nc1ncc(Cl)c(C)c1Cl | -10%[11.6 µM] | x | 20µM* | -1% | -18% | u
CCc1ccc(/C=C(/C#N)c2nc(-c3ccc(C)cc3)cs2)cc1 | x | -3% | -11% | 8% | 2% | -3%
SMILES | WRN helicase inh | POLB inh | Pol eta inh | FEN1 inhibitor | Pol kappa inh | Pol iota inh
OC1C2COC(O2)[C@H](O)C1O (stereo not given in full) | x | x | x | x | -1%[60.1 µM] | x
Cc1nc2ccc(-c3nc4ccccc4[nH]3)cc2[nH]1 | -11% | 13µM* | -4% | -7% | -37% | u
Cc1ccccc1Nc1nc(CSc2nnc(-c3ccoc3C)n2C)cs1 | 0% | 6% | -3% | 10% | 1% | 18%
CCOC(=O)C1=C(C)NC(=O)NC1c1ccco1 (stereo not given) | -35% | 35µM* | 79µM* | -14% | u | 45µM*
COc1ccc2nc(SCC(=O)Nc3ccccc3)[nH]c2c1 | 0% | 28µM* | -15% | -1% | -11% | -15%
O=C1CN(CCN2CC(=O)NC(=O)C2)CC(=O)N1 | x | x | x | -1% | 1% | 9%
O=C(Cc1ccccc1)N/N=C/c1ccc(OCC(=O)Nc2ccccc2)cc1 | -22% | 28µM* | u | 7% | -9% | -11%
O=C1C(N2CCOCC2)=C(n2nnc3ccccc32)C(=O)c2ccccc21 | -1% | -4% | 45µM* | -12% | -7% | u
O=C(COc1ccc2ccccc2c1)NNC(=O)Nc1ccccc1F | -32% | 35µM* | u | 3% | -11% | 79µM*
CN(C(=O)c1cc2c(s1)-c1ccc(Cl)cc1SC2)c1cccc(C(F)(F)F)c1 | x | -15% | -22% | 8% | -6% | 52%
Cc1cc(-c2n[nH]c(=S)n2/N=C/c2ccc(Cl)c([N+](=O)[O-])c2)n[nH]1 | -16% | 12% | -10% | -16% | -16% | -10%
CCSc1nnc(NC(=O)CC)s1 | -3% | 18% | -2% | 16% | -9% | -15%
